Assay results: paper PMC3218832

Experiments:
Test in all cases: protein binding microarray; high values mean tight binding
Details in all cases: dsDNA, one strand shown
RELARELA (p65 homodimer) = RELARELA (p65 homodimer) (Homo sapiens, UniProt Q04206 1-307)
p50p50 homodimer = p50p50 homodimer (Homo sapiens, UniProt P19838 7-356)
p52p52 homodimer = target: T1, p52p52 homodimer (Homo sapiens, UniProt Q00653 4-332)
T1 sequence: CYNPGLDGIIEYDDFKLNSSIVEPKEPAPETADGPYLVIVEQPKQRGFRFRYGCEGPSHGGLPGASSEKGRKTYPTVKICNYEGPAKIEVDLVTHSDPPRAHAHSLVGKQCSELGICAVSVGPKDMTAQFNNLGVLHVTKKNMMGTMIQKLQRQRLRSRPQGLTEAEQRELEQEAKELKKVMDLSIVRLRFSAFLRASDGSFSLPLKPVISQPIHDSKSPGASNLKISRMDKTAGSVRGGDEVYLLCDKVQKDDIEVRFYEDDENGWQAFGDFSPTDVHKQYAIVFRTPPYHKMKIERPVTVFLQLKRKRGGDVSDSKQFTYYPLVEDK

[1] = target: RELA (p65) subunit of heterodimer;p50 subunit (Homo sapiens;Homo sapiens, UniProt Q04206;P19838 1-307;7-356)
[2] = target: RELA (p65) subunit of heterodimer;p52 subunit (Homo sapiens;Homo sapiens, UniProt Q04206;Q00653 1-307;4-332)
RELB subunit;p50 subunit = RELB subunit;p50 subunit (Homo sapiens;Homo sapiens, UniProt Q01201;P19838 120-401;7-356)
RELB subunit;p52 subunit = target: T2, RELB subunit;p52 subunit (Homo sapiens;Homo sapiens, UniProt Q01201;Q00653 120-401;4-332)
T2 sequence 1: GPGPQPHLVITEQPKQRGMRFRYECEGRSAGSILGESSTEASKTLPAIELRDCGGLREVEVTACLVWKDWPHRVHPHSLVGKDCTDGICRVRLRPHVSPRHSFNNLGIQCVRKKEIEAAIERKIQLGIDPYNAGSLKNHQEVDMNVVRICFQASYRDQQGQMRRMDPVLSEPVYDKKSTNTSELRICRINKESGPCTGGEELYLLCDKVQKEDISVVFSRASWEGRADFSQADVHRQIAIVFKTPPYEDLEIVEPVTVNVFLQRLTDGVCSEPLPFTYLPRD
T2 sequence 2: T1 sequence

[3] = target: C-Rel subunit;p50 subunit (Homo sapiens;Homo sapiens, UniProt Q04864;P19838 1-285;7-356)
[4] = target: T3, C-Rel subunit;p52 subunit (Homo sapiens;Homo sapiens, UniProt Q04864;Q00653 1-285;4-332)
T3 sequence 1: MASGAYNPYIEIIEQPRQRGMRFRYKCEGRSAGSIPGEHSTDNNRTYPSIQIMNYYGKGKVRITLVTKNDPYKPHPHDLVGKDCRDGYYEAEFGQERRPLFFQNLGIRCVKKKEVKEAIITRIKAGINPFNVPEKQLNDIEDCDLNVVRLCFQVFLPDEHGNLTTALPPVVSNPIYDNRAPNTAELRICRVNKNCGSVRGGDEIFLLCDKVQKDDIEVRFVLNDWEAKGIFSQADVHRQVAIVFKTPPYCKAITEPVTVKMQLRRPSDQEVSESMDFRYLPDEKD
T3 sequence 2: T1 sequence

Chain of p50p50 homodimer (P19838 7-356): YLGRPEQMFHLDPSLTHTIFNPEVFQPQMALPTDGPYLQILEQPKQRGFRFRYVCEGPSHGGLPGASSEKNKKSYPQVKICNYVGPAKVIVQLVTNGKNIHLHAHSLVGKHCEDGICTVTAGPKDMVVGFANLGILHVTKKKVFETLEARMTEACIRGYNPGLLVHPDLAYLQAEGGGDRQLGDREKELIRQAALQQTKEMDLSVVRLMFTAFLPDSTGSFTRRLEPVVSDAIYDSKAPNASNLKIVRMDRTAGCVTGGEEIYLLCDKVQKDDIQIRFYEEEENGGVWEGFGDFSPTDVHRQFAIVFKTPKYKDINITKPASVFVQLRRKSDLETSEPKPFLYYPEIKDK
Chain of RELA (p65) subunit of heterodimer;p50 subunit (Q04206 1-307, chain 1 of 2): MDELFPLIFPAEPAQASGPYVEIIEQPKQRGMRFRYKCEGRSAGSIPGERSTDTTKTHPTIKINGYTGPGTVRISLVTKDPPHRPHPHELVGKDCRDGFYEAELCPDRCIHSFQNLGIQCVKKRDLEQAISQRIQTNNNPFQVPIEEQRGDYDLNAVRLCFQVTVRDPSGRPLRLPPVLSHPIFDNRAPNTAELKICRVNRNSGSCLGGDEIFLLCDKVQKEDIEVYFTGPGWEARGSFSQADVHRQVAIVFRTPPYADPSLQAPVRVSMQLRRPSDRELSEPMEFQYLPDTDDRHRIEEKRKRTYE
Chain of RELA (p65) subunit of heterodimer;p50 subunit (P19838 7-356, chain 2 of 2): as the sequence (P19838 7-356) above
Chain of RELARELA (p65 homodimer) (Q04206 1-307): as the sequence (Q04206 1-307, chain 1 of 2) above

Sequence | binding signal (RELARELA (p65 homodimer)) | binding signal (p50p50 homodimer) | binding signal (p52p52 homodimer) | binding signal [1] | binding signal [2] | binding signal (RELB subunit;p50 subunit) | binding signal (RELB subunit;p52 subunit) | binding signal [3] | binding signal [4]
GAAAACCCCCT | 1.83 z-score | 1.6 z-score | 2.75 z-score | 2.46 z-score | 2.59 z-score | 3.02 z-score | 2.62 z-score | 1.99 z-score | 2.86 z-score
AAGGGCACCCC | -0.322 z-score | -0.576 z-score | -0.342 z-score | -0.454 z-score | -0.414 z-score | -0.379 z-score | -0.217 z-score | -0.33 z-score | -0.364 z-score
AGAGGCCTCCT | -0.539 z-score | -1.92 z-score | -0.785 z-score | -1.08 z-score | -1.07 z-score | -1.08 z-score | -0.973 z-score | -1.66 z-score | -0.937 z-score
CGGGTTACCCT | 0.242 z-score | -0.264 z-score | -0.0855 z-score | -0.112 z-score | -0.124 z-score | 0.063 z-score | -0.22 z-score | -0.0809 z-score | -0.0258 z-score
GAGGACGTCCC | 0.381 z-score | 0.144 z-score | 0.388 z-score | 0.0977 z-score | 0.262 z-score | 0.14 z-score | 0.0168 z-score | 0.15 z-score | 0.205 z-score
GGGGTGTTCCT | 1.06 z-score | 0.337 z-score | 0.617 z-score | 0.455 z-score | 0.487 z-score | 0.00295 z-score | 0.472 z-score | 0.537 z-score | 0.791 z-score
CGGTTCCCCCC | 0.357 z-score | 1.52 z-score | 1.57 z-score | 2.24 z-score | 1.89 z-score | 2.3 z-score | 2.23 z-score | 1.85 z-score | 1.73 z-score
CAAATAGCCCC | 0.081 z-score | 0.839 z-score | 0.425 z-score | 0.413 z-score | 0.823 z-score | 0.524 z-score | 0.621 z-score | 0.331 z-score | 0.543 z-score
AAAATTTTCCT | 1.75 z-score | 0.214 z-score | 0.0641 z-score | 0.434 z-score | 0.225 z-score | -0.311 z-score | -0.176 z-score | 0.47 z-score | 0.322 z-score
AGAGAGATCCC | -0.281 z-score | -0.511 z-score | -0.367 z-score | -0.448 z-score | -0.506 z-score | -0.355 z-score | -0.569 z-score | -0.565 z-score | -0.502 z-score
GAAGTTATCCC | -0.0836 z-score | -0.295 z-score | -0.152 z-score | -0.31 z-score | -0.235 z-score | -0.113 z-score | -0.152 z-score | -0.126 z-score | -0.251 z-score
CGGGGGGTCCC | 0.448 z-score | 0.975 z-score | 2.05 z-score | 1.38 z-score | 1.59 z-score | 1.28 z-score | 1.67 z-score | 1.04 z-score | 1.59 z-score
AAGAATGTCCC | 1.27 z-score | 0.914 z-score | 0.691 z-score | 0.927 z-score | 0.625 z-score | 0.695 z-score | 0.54 z-score | 0.518 z-score | 0.463 z-score
GAAGAAGCCCT | -0.988 z-score | -1.65 z-score | -0.651 z-score | -0.934 z-score | -0.868 z-score | -1.04 z-score | -0.801 z-score | -1.08 z-score | -0.998 z-score
CAGGGAGTCCT | 0.0727 z-score | 0.0337 z-score | -0.143 z-score | -0.336 z-score | -0.215 z-score | -0.201 z-score | -0.323 z-score | -0.383 z-score | -0.23 z-score
AGATGCGCCCT | -0.621 z-score | -1.13 z-score | -0.603 z-score | -0.768 z-score | -0.721 z-score | -1.01 z-score | -0.804 z-score | -1.47 z-score | -0.758 z-score
AGATTACCCCC | 0.372 z-score | 1.19 z-score | 0.936 z-score | 1.24 z-score | 1.2 z-score | 1.18 z-score | 1.63 z-score | 1.21 z-score | 1.12 z-score
GGATGACTCCC | -0.304 z-score | -0.794 z-score | -0.473 z-score | -0.49 z-score | -0.701 z-score | -0.618 z-score | -0.826 z-score | -0.932 z-score | -0.692 z-score
CAGTAAATCCT | -0.441 z-score | -1.23 z-score | -0.605 z-score | -0.903 z-score | -0.822 z-score | -0.822 z-score | -0.598 z-score | -1.01 z-score | -0.81 z-score
AGGAAAGTCCC | 2.97 z-score | 0.984 z-score | 2.54 z-score | 2.16 z-score | 1.77 z-score | 1.45 z-score | 1.93 z-score | 2.17 z-score | 2.89 z-score
AAAATAGTCCT | -0.023 z-score | -0.728 z-score | -0.497 z-score | -0.709 z-score | -0.767 z-score | -0.806 z-score | -0.856 z-score | -0.761 z-score | -0.606 z-score
CAAATTCCCCC | 2.31 z-score | 1.64 z-score | 2.63 z-score | 2.41 z-score | 2.32 z-score | 2.69 z-score | 2.35 z-score | 1.89 z-score | 2.65 z-score
GAGTGTGCCCT | -0.0374 z-score | -1.69 z-score | -0.704 z-score | -0.552 z-score | -0.825 z-score | -0.946 z-score | -0.867 z-score | -0.869 z-score | -0.582 z-score
AGATAGTTCCC | 0.521 z-score | -0.317 z-score | -0.177 z-score | -0.261 z-score | -0.107 z-score | -0.129 z-score | -0.286 z-score | -0.0396 z-score | -0.0868 z-score
CGAATGATCCT | -0.807 z-score | -1.92 z-score | -0.659 z-score | -0.966 z-score | -0.935 z-score | -1.16 z-score | -0.928 z-score | -1.72 z-score | -0.968 z-score
CAGGTCATCCT | -0.599 z-score | -1.84 z-score | -0.537 z-score | -1.21 z-score | -1.08 z-score | -1.24 z-score | -0.916 z-score | -1.52 z-score | -1.02 z-score
CGATGACCCCT | -0.679 z-score | -0.0343 z-score | -0.125 z-score | -0.386 z-score | -0.154 z-score | -0.223 z-score | -0.0567 z-score | -0.665 z-score | -0.266 z-score
CGATGTCTCCT | -0.49 z-score | -1.36 z-score | -0.736 z-score | -0.843 z-score | -0.849 z-score | -1.04 z-score | -0.858 z-score | -1.52 z-score | -0.895 z-score
CGGTGTCTCCC | -0.108 z-score | -0.00286 z-score | 0.283 z-score | 0.0635 z-score | 0.211 z-score | -0.121 z-score | 0.143 z-score | -0.0512 z-score | 0.354 z-score
AAAGTGCCCCC | 0.331 z-score | 1.09 z-score | 0.518 z-score | 0.793 z-score | 0.904 z-score | 0.839 z-score | 1.17 z-score | 0.964 z-score | 0.619 z-score
